The source of these data is PubChem BioAssay (Tox21).

Structures are written as SMILES. Results filed as inconclusive are left out. Active and inactive are the calls of the source. The call rests on the fitted dose curve.

Sequence of Peroxisome proliferator-activated receptor delta (Homo sapiens) (Q03181 whole entry, looked up): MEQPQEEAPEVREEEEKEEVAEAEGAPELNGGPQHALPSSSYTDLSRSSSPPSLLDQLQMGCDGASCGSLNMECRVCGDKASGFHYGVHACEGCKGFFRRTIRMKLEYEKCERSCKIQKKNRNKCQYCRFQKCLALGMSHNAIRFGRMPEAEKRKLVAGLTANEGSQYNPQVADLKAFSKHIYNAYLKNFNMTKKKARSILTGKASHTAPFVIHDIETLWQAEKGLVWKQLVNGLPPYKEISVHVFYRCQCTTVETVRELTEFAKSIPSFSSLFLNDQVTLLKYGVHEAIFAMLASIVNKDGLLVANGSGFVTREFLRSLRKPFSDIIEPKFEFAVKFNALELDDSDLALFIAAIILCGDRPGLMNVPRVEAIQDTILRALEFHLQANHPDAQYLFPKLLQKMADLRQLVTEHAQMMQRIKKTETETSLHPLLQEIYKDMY

The assay has as its target Peroxisome proliferator-activated receptor delta (Homo sapiens) (UniProt Q03181). The experiment in a line: qHTS assay to identify small molecule agonists of the peroxisome proliferator-activated receptor delta (PPARd) signaling pathway (AID 743212). The settings on record: HEK293H PPARd-UAS-bla, beta-lactamase FRET ratio, 17 h; series mostly up to 62.6 µM. The source says:
U.S. Tox21 Program National Center for Advancing Translational Sciences [NCATS] NIH Chemical Genomics Center [NCGC] U.S. Environmental Protection Agency [EPA] National Institutes of Environmental Health Sciences [NIEHS] National Toxicology Program [NTP] U.S. Food and Drug Administration [FDA] Tox21 Assay Overview: The peroxisome proliferator-activated receptors (PPARs) are lipid-activated transcription factors of the nuclear receptor superfamily with three distinct subtypes namely PPAR alpha, PPAR delta (PPARd) and PPAR gamma. All these subtypes heterodimerizes with Retinoid X receptor (RXR) and have different physiological functions. […] To identify the compounds that activate PPAR-delta signaling, GeneBLAzer PPAR delta UAS-bla HEK293H cell line (Invitrogen, Carlsbad, CA, USA) containing a beta-lactamase reporter gene under the control of an Upstream Activator Sequence (UAS) was used to screen the Tox21 compound library.
Tox21 Assay Protocol Summary: PPARd-bla cells were dispensed at 3000 cells/6uL/well in 1536-well black wall/clear bottom plates using a Multidrop Combi (Thermo Fisher Scientific, Waltham, MA) dispenser. After the assay plates were incubated at 37 C and 5% CO2 for 5 h, 23 nL of compounds dissolved in DMSO, positive controls or DMSO only was transferred to the assay plate by a Pintool station (Kalypsys, San Diego, CA). The assay plates were incubated at 37C for 17 h. After 1 uL of LiveBLAzerTM B/G FRET substrate was added using a Bioraptr Flying Reagent Dispenser (FRD) workstation (Beckman Coulter, Indianapolis, IN, USA), the plates were incubated at room temperature for 2 h, and fluorescence intensity was measured by an Envision plate reader (PerkinElmer, Shelton, CT).
In general terms: qHTS replaces the single test concentration by a dilution series.
Take `OCc1ccco1`: the outcome was inactive.
Then `CC(=O)C1CCOC1=O` (stereo not given), with “inactive”.
Then `Nc1ccc([As](=O)(O)O)cc1`, with “inactive”.
Then `FC(F)(F)c1ccc(Cl)cc1`, with “inactive”.
As to `Cc1cccc(C)c1NC(=O)CN1CCCC1=O`, the outcome was inactive.
Then `O=S(=O)(O)OOS(=O)(=O)O`, with “inactive”.
Then `COS(=O)(=O)OC`, with “inactive”; and `Cc1cccc(N)c1C`, with “inactive”; and `[N-]=[N+]=CC(=O)OC[C@H](N)C(=O)O`, with “inactive”.
As to `ClC(Cl)c1ccccc1`, the result was inactive.
For the compound `C[C@]12CC[C@H](O)CC1=CC[C@@H]1[C@@H]2CC[C@]2(C)C(=O)CC[C@@H]12`, the result was inactive.
Then `COP(=S)(OC)SCN1C(=O)c2ccccc2C1=O`, with “inactive”; and `CNC(=O)O/N=C(\SC)C(=O)N(C)C`, with “inactive”.
Then `Oc1c(Br)cc(Br)cc1Br`, with “inactive”; and `Cl[C@H]1OCCO[C@@H]1Cl`, with “inactive”.
Then `CCOP(=S)(OCC)Oc1cc(C)nc(C(C)C)n1`, with “inactive”; and `CCCCC(CC)C(=O)Cl` (stereo not given), with “inactive”; and `Cc1ccc(O)c(C)c1`, with “inactive”.
Regarding `OC[C@@H](O)[C@H]1O[C@@H]2O[C@H](C(Cl)(Cl)Cl)O[C@@H]2[C@H]1O`, the result was inactive.
Then `COC(=O)Nc1cccc(OC(=O)Nc2cccc(C)c2)c1`, with “inactive”.
Regarding `CNCC(O)c1ccc(O)cc1` (stereo not given), the result was inactive.
Then `O=[N+]([O-])c1ccc(Cl)c(Cl)c1`, with “inactive”.
Then `CC(=O)/C=C/c1ccccc1`, with “inactive”; and `CCSC(=O)N1CCCCCC1`, with “inactive”.
Regarding `Nc1cccc(Cl)c1`, the result was inactive.
Then `CSc1nnc(C(C)(C)C)c(=O)n1N`, with “inactive”.
Then `Nc1cc(Cl)cc(Cl)c1`, with “inactive”; and `Cc1ccccc1N`, with “inactive”.
Then `CN(C)C(=O)Cl`, with “inactive”.
Consider `Cc1cc(O)ccc1Cl`, for which the result was inactive.
`CNC(=O)O/N=C/C(C)(C)SC`: the outcome was inactive.
For `CNC(=O)O/N=C/C(C)(C)S(C)=O` (stereo not given), the outcome was inactive.
Then `CC(C)c1cccc(C(C)C)c1O`, with “inactive”.
Then `CC[N+](=O)[O-]`, with “inactive”.
Then `CNc1cnn(-c2cccc(C(F)(F)F)c2)c(=O)c1Cl`, with “inactive”.
In the case of `CCOC(=O)CC(SP(=O)(OC)OC)C(=O)OCC` (stereo not given), the outcome was inactive.
Then `N#CN=C(N)N`, with “inactive”.
On to `N#Cc1cccc(C#N)c1`, for which the result was inactive.
On to `C=CC(=O)OCCCCCC(C)C`, for which the result was inactive.
`CN(C)NC(=O)CCC(=O)O`: the outcome was inactive.
